# Assay results from article PMC7862700, “An all-to-all approach to the identification of sequence-specific readers for epigenetic DNA modifications on cytosine”.
# Tests used:
# Assay in all cases: DAPPL (digital affinity profiling via proximity ligation, sequencing); 10 mM Tris-HCl pH 7.5, 50 mM NaCl, 1 mM DTT, 4% glycerol, room temperature, 30 min; GST-TFs on glutathione beads, 16-mer random dsDNA library, 0.1% formaldehyde crosslink after washing; high values mean tight binding
# FEV = molecular target: T1, FEV (Homo sapiens, UniProt Q99581 1-238); settings: protein: recombinant; tags: N-terminal GST; dsDNA, one strand shown
# T1 sequence: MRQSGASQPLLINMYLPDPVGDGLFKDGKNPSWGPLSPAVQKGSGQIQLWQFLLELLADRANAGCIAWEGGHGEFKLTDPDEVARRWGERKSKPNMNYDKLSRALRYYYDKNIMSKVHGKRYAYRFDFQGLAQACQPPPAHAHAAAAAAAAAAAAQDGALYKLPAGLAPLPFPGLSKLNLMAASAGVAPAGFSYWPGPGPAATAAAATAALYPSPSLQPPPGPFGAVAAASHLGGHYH
# Outline: (§1)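 Human transcription factors fused to GST were expressed in yeast, captured on glutathione beads, given DNA barcodes and pooled with a GST-only negative control. Pools were incubated with 200 nmole of a 16-mer random double-stranded DNA library in Tris/NaCl/DTT/glycerol buffer at room temperature for 30 min. They were then washed, crosslinked with 0.1% formaldehyde, proximity-ligated (BsaI/T4 ligase, 1 h, 37 °C), PCR-amplified and sequenced on an Illumina NextSeq500. Binding signal is each 6-mer's read frequency for a factor divided by its frequency for the GST control.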
# ETV5 = ETV5 (Homo sapiens, UniProt P41161 1-510); settings: protein: recombinant; tags: N-terminal GST; dsDNA, one strand shown
# Chain of ETV5 (P41161 whole entry): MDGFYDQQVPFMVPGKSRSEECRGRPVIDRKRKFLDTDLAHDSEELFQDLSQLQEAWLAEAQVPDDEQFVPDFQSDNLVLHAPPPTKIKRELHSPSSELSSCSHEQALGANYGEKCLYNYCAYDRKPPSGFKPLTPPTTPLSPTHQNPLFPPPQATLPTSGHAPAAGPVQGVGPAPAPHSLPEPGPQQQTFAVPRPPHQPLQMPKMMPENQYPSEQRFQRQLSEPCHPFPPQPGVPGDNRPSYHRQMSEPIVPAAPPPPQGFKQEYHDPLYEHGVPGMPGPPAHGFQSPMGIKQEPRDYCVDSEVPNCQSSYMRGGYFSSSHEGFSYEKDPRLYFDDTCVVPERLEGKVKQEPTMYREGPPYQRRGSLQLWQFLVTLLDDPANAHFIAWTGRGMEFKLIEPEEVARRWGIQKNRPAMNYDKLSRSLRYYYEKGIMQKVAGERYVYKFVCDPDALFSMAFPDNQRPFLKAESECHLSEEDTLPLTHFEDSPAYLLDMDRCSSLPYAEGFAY
# Outline: as §1
# HSF1 = HSF1 (Homo sapiens, UniProt Q00613 1-529); settings: protein: recombinant; tags: N-terminal GST; chain copies: 3; dsDNA, one strand shown
# Chain of HSF1 (Q00613 whole entry): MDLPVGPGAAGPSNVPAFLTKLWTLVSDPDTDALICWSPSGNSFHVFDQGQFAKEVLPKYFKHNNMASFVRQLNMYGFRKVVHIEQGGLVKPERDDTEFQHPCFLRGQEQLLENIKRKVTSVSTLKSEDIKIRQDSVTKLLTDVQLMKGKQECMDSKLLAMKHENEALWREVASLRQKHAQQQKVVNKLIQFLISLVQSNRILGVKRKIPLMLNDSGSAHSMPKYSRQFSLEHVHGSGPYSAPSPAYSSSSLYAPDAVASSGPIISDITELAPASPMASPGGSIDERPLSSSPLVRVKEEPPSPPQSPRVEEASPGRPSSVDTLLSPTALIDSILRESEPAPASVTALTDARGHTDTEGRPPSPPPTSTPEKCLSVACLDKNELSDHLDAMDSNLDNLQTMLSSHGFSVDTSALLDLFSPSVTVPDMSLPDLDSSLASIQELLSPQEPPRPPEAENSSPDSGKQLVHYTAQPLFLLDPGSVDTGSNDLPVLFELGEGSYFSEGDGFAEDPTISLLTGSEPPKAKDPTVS
# Outline: as §1
# SPIC = molecular target: T2, SPIC (Homo sapiens, UniProt Q8N5J4 1-248); settings: protein: recombinant; tags: N-terminal GST; dsDNA, one strand shown
# T2 sequence: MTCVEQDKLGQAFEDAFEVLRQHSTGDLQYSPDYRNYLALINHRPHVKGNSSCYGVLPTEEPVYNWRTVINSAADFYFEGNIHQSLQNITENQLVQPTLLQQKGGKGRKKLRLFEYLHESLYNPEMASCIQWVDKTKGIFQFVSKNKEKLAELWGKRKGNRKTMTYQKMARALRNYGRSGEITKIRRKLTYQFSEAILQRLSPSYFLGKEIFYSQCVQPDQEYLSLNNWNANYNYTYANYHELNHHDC
# Outline: as §1
# ELF4 = ELF4 (Homo sapiens, UniProt Q99607 1-663); settings: protein: recombinant; tags: N-terminal GST; dsDNA, one strand shown
# Chain of ELF4 (Q99607 whole entry): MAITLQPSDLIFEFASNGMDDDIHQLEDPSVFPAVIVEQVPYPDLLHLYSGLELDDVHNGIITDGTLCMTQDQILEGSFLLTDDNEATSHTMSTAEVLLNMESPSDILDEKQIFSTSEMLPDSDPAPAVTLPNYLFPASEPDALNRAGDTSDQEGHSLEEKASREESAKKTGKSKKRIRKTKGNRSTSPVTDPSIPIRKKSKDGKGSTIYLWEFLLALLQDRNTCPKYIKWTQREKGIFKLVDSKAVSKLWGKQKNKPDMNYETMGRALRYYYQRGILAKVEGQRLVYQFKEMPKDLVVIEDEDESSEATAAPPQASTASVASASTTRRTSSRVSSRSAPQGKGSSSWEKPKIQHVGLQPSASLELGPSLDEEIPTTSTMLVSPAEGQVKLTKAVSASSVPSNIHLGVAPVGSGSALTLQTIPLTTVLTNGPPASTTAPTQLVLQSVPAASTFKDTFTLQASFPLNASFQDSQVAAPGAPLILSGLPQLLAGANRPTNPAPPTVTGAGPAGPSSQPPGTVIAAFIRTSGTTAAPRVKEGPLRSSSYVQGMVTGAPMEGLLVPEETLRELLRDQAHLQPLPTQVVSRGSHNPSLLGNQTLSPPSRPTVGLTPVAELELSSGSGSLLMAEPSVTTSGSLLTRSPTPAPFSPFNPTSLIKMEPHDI
# Outline: as §1
# ELK4 = molecular target: T3, ELK4 (Homo sapiens, UniProt P28324-2 1-405); settings: protein: recombinant; tags: N-terminal GST; dsDNA, one strand shown
# T3 sequence: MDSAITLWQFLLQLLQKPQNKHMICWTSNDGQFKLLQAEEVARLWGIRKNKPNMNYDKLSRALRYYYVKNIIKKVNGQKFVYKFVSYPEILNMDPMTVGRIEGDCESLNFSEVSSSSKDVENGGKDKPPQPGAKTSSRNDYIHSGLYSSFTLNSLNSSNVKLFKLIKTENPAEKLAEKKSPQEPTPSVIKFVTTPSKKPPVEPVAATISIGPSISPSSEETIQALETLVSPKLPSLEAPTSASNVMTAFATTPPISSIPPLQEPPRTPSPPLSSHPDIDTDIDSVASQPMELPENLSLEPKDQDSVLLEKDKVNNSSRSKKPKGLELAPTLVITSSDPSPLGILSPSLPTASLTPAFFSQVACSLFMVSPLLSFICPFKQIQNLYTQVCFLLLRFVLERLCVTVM
# Outline: as §1
# ETV2 = molecular target: T4, ETV2 (Homo sapiens, UniProt O00321 1-342); settings: protein: recombinant; tags: N-terminal GST; dsDNA, one strand shown
# T4 sequence: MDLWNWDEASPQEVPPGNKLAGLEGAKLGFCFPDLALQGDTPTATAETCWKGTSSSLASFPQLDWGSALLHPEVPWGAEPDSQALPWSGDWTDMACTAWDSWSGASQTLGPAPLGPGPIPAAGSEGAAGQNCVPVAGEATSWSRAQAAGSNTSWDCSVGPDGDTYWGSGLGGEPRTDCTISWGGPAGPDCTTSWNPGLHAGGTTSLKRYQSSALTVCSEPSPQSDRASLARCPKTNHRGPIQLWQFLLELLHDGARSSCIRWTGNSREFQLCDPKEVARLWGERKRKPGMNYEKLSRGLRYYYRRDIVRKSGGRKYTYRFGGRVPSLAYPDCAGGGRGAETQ
# Outline: as §1
# ELF3 = molecular target: T5, ELF3 (Homo sapiens, UniProt P78545 1-371); settings: protein: recombinant; tags: N-terminal GST; dsDNA, one strand shown
# T5 sequence: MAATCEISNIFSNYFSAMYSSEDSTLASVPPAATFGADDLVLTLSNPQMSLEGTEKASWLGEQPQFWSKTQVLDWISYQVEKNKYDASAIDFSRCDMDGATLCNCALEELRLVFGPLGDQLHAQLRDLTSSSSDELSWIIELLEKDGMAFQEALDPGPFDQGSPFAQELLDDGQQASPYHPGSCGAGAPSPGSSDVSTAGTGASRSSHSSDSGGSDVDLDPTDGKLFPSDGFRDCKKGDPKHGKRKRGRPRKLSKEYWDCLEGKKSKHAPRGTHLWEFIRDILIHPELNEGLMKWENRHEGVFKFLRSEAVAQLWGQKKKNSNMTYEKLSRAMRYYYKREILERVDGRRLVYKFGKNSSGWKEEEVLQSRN
# Outline: as §1
# CRX = CRX (Homo sapiens, UniProt O43186 1-299); settings: protein: recombinant; tags: N-terminal GST; dsDNA, one strand shown
# Chain of CRX (O43186 whole entry): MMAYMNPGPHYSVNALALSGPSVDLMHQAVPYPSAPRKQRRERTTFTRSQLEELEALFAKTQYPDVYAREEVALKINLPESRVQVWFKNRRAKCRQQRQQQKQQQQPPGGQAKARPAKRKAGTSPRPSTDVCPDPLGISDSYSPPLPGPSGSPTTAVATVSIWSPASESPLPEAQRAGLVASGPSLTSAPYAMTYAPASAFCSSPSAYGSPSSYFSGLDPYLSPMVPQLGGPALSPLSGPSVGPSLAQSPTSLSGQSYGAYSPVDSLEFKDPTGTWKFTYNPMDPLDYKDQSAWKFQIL
# Outline: as §1
# ETV1 = ETV1 (Homo sapiens, UniProt P50549 1-477); settings: protein: recombinant; tags: N-terminal GST; dsDNA, one strand shown
# Chain of ETV1 (P50549 whole entry): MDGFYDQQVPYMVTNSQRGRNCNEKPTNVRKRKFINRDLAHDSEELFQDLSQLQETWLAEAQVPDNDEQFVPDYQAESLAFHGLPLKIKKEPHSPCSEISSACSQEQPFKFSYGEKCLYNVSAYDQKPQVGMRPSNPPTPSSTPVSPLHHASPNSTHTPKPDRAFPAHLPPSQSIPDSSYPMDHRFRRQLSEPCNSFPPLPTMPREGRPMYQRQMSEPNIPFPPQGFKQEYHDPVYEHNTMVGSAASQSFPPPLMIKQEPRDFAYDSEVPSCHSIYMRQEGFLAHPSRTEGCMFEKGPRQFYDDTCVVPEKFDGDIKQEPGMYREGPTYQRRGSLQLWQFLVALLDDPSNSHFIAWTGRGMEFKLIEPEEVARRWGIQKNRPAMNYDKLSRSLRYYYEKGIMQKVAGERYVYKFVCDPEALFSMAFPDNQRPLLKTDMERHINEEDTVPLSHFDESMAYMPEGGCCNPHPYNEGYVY
# Outline: as §1
# ERF = molecular target: T6, ERF (Homo sapiens, UniProt P50548 1-548); settings: protein: recombinant; tags: N-terminal GST; dsDNA, one strand shown
# T6 sequence: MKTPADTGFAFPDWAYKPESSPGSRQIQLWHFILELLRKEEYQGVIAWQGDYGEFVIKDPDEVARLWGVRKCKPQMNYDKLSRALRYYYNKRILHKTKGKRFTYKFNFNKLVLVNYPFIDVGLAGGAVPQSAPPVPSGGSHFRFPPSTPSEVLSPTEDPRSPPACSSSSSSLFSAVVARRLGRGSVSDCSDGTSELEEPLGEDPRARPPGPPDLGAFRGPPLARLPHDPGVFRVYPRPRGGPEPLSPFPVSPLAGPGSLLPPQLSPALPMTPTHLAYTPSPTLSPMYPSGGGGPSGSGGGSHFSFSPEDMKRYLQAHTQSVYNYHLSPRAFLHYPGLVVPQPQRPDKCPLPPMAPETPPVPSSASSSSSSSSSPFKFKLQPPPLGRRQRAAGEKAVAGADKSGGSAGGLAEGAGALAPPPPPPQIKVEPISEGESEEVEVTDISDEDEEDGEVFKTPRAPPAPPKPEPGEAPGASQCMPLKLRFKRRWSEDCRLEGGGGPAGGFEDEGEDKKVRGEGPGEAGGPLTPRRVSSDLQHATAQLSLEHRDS
# Outline: as §1
# ETV3L = molecular target: T7, ETV3L (Homo sapiens, UniProt Q6ZN32 1-361); settings: protein: recombinant; tags: N-terminal GST; dsDNA, one strand shown
# T7 sequence: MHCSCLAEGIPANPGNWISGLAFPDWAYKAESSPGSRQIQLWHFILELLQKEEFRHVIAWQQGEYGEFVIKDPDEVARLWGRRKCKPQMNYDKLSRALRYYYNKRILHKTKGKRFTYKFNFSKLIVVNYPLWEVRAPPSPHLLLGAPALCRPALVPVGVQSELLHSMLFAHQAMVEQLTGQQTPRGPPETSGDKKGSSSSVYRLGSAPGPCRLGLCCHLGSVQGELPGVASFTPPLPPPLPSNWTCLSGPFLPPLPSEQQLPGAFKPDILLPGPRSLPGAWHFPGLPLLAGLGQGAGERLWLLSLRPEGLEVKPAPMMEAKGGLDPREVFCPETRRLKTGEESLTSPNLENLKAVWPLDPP
# Outline: as §1
# ETS2 = molecular target: T8, ETS2 (Homo sapiens, UniProt P15036 1-469); settings: protein: recombinant; tags: N-terminal GST; dsDNA, one strand shown
# T8 sequence: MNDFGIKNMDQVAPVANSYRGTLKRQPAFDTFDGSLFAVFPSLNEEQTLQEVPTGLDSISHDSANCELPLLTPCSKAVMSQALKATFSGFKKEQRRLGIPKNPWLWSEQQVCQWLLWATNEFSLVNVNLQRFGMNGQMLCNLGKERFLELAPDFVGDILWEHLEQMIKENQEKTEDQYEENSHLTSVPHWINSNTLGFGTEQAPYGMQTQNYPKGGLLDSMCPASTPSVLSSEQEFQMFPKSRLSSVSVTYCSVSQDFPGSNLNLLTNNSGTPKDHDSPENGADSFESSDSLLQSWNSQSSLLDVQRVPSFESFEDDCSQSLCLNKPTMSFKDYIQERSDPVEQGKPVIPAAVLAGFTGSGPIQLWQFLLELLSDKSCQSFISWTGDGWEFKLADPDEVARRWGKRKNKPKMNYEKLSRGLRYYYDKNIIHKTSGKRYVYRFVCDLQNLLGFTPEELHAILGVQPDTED
# Outline: as §1
# SPDEF = molecular target: T9, SPDEF (Homo sapiens, UniProt O95238 1-335); settings: protein: recombinant; tags: N-terminal GST; dsDNA, one strand shown
# T9 sequence: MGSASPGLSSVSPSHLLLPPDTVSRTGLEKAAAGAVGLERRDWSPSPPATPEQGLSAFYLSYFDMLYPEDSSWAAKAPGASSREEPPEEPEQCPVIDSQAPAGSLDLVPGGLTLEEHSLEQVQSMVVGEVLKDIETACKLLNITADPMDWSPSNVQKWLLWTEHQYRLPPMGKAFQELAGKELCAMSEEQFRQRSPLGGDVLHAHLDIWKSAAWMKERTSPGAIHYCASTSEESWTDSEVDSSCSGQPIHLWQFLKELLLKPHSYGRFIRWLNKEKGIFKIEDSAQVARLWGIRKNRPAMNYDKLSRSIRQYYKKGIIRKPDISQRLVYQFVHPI
# Outline: as §1
# ETV7 = molecular target: T10, ETV7 (Homo sapiens, UniProt Q9Y603 1-341); settings: protein: recombinant; tags: N-terminal GST; dsDNA, one strand shown
# T10 sequence: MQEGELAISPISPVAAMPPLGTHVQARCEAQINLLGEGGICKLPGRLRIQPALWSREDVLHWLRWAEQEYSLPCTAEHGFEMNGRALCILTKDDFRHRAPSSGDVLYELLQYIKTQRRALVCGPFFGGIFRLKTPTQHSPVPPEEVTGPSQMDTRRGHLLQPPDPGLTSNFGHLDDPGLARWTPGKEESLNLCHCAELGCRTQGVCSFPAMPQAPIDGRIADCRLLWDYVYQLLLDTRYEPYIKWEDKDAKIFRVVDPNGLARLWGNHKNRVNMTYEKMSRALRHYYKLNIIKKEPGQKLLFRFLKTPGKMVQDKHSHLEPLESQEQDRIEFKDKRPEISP
# Outline: as §1
# ELF5 = molecular target: T11, ELF5 (Homo sapiens, UniProt Q9UKW6-2 1-255); settings: protein: recombinant; tags: N-terminal GST; dsDNA, one strand shown
# T11 sequence: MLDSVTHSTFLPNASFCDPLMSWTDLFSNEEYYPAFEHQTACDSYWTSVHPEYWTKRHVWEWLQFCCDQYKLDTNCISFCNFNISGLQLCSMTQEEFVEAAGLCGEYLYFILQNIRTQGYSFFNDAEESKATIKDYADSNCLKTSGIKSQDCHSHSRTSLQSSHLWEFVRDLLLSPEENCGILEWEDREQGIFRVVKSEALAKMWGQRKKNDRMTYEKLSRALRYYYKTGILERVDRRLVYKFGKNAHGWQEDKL
# Outline: as §1
# ETV3 = molecular target: T12, ETV3 (Homo sapiens, UniProt P41162-2 1-143); settings: protein: recombinant; tags: N-terminal GST; dsDNA, one strand shown
# T12 sequence: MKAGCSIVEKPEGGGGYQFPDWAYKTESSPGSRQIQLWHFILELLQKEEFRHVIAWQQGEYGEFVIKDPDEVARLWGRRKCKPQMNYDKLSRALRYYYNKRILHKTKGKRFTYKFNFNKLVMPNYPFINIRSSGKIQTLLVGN
# Outline: as §1
# ETV6 = ETV6 (Homo sapiens, UniProt P41212 1-452); settings: protein: recombinant; tags: N-terminal GST; dsDNA, one strand shown
# Chain of ETV6 (P41212 whole entry): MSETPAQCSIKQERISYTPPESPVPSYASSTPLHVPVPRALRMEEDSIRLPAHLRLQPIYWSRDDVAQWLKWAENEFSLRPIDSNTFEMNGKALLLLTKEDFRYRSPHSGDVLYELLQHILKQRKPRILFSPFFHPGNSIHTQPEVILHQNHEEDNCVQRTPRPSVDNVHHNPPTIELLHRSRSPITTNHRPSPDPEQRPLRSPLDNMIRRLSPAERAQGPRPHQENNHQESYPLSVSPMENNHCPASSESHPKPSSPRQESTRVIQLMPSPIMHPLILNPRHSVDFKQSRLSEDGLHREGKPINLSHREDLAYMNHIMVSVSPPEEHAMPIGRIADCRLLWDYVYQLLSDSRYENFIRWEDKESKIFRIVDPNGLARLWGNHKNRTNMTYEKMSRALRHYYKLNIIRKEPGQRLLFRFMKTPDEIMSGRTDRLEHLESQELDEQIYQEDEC
# Outline: as §1
sequence,measurement,setting,value
ATGCAT,binding signal,FEV,"1.18 fold enrichment (6-mer frequency, TF over GST control)"
same,binding signal,ETV5,"1.19 fold enrichment (6-mer frequency, TF over GST control)"
same,binding signal,HSF1,"1 fold enrichment (6-mer frequency, TF over GST control)"
same,binding signal,SPIC,"1.31 fold enrichment (6-mer frequency, TF over GST control)"
same,binding signal,ELF4,"1.28 fold enrichment (6-mer frequency, TF over GST control)"
same,binding signal,ELK4,"1.11 fold enrichment (6-mer frequency, TF over GST control)"
same,binding signal,ETV2,"1.27 fold enrichment (6-mer frequency, TF over GST control)"
same,binding signal,ELF3,"1.07 fold enrichment (6-mer frequency, TF over GST control)"
same,binding signal,CRX,"1.05 fold enrichment (6-mer frequency, TF over GST control)"
same,binding signal,ETV1,"1.15 fold enrichment (6-mer frequency, TF over GST control)"
same,binding signal,ERF,"1.21 fold enrichment (6-mer frequency, TF over GST control)"
same,binding signal,ETV3L,"1.26 fold enrichment (6-mer frequency, TF over GST control)"
same,binding signal,ETS2,"1.21 fold enrichment (6-mer frequency, TF over GST control)"
same,binding signal,SPDEF,"1.32 fold enrichment (6-mer frequency, TF over GST control)"
same,binding signal,ETV7,"1.21 fold enrichment (6-mer frequency, TF over GST control)"
same,binding signal,ELF5,"1.15 fold enrichment (6-mer frequency, TF over GST control)"
same,binding signal,ETV3,"1.26 fold enrichment (6-mer frequency, TF over GST control)"
same,binding signal,ETV6,"1.2 fold enrichment (6-mer frequency, TF over GST control)"
